These results are taken from ChEMBL document CHEMBL3988442, “University of Dundee, Small-Polar-MMV Screening Library” (2021).

What all share (design): scale not given: direction of the effect not stated beside the values
Experiment [1] concerns the target Protein translocase subunit SecA (Escherichia coli (strain K12)) (UniProt P10408). Description: Assay to Identify E. coli SecA ATPase Inhibitors. It counts as functional. Particulars: 30 µM.
The target in experiment [2] is T1, Ubiquitin-activating enzyme e1, putative (Leishmania donovani (strain BPK282A1)) (UniProt E9BSI1).
T1 sequence (whole entry): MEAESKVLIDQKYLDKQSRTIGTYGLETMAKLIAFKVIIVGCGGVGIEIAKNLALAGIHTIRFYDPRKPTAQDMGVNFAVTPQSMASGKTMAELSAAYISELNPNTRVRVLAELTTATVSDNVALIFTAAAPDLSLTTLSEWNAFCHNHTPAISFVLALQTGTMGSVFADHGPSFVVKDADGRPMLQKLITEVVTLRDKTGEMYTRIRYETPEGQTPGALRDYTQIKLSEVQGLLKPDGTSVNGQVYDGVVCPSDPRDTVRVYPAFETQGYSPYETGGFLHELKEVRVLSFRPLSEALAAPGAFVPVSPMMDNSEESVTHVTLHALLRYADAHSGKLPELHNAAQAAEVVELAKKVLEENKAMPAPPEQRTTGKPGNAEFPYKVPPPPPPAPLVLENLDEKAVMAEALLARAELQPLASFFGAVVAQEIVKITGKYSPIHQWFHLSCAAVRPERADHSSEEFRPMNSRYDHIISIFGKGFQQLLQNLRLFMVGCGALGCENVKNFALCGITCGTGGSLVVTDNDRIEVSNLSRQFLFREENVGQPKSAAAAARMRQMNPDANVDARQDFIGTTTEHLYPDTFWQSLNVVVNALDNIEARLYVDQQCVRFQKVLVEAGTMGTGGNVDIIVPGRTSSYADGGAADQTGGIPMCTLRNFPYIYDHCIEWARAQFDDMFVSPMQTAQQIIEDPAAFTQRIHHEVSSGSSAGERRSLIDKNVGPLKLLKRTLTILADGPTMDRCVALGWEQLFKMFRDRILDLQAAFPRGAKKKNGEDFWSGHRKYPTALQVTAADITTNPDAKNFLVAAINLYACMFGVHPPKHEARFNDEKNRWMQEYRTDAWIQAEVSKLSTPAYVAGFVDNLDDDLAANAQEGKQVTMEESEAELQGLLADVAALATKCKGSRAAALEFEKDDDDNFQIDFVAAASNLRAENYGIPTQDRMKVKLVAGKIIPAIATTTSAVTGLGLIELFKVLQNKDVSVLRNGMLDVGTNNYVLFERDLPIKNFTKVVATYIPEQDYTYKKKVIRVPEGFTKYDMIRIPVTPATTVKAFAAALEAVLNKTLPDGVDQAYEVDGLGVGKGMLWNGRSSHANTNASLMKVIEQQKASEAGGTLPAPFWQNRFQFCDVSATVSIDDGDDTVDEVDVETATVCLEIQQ
Description: Leishmania donovani Ubiquitin Activating Enzyme (LdE1). It counts as functional. As to conditions: 30 µM.

Experiment [3] deals with AMP-activated protein kinase, AMPK (Homo sapiens) (UniProt P54646+O43741+P54619+Q9UGJ0+Q9Y478+Q13131+Q9UGI9). Description: AMP-dependent Kinase enzyme assay. An in vitro enzyme assay that detects ADP turnover that is directly proportional to AMPK activity. This uses naive AMPK that is activated during the assay with MK-8722. It counts as functional. As to conditions: 30 µM.

In experiment [4] the target is Sialic acid-binding Ig-like lectin 9 (Homo sapiens) (UniProt Q9Y336). Description: Hs-Siglec9 ALPHAscreen SOP 20170721. As to conditions: 10 µM.
A further experiment relates to Trypanosoma cruzi. Description: Trypanosoma cruzi phosphomannomutase and mannose-1-phosphate guanylyltransferase assay. It counts as functional. Particulars: 10 µM.
Experiment [5] addresses T2, Arginase-2, mitochondrial (Homo sapiens) (UniProt P78540).
T2 sequence (whole entry): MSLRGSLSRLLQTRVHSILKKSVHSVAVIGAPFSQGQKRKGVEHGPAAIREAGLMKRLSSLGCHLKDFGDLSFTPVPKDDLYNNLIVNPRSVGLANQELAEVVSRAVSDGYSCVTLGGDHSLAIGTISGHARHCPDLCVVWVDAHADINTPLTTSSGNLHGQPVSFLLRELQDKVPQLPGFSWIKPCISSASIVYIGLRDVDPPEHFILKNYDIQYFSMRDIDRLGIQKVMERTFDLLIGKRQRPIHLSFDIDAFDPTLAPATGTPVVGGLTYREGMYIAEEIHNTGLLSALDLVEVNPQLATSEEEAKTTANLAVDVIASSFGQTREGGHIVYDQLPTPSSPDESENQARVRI
Description: in vitro enzyme assay to detect the production of urea directly proportional to the activity of Arginase II. Further: in the data most compounds retested in dose-response had high values. It counts as functional. Particulars: 33.3 µM.

For experiment [6], the target named is T3, Proteasome subunit beta (Trypanosoma cruzi) (UniProt O96673).
T3 sequence (whole entry): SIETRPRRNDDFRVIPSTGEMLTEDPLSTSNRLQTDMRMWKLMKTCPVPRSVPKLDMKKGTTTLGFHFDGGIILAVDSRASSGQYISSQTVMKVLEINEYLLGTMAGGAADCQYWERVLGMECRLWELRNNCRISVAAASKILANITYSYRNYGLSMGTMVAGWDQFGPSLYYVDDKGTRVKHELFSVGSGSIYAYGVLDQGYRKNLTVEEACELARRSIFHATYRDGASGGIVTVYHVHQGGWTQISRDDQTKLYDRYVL
Description: Trypanosoma cruzi proteasome chymotrypsin-like activity (TcProtChymo) assay. Further: in the data most compounds retested in dose-response had high values. It counts as functional. As to conditions: 9.37 µM.

The species named for a further experiment is Homo sapiens. Description: To identify inhibition of the IFN signalling (Jak-Stat) pathway via expression of an eGFP reporter gene under the control of an IFN-stimulated response element (ISRE) containing MxA promoter. It counts as functional. Particulars: 30 µM.
In experiment [7] the target is T4, Tyrosyl-tRNA synthetase, putative (Trypanosoma cruzi (strain CL Brener)) (UniProt Q4DSP6).
T4 sequence (whole entry): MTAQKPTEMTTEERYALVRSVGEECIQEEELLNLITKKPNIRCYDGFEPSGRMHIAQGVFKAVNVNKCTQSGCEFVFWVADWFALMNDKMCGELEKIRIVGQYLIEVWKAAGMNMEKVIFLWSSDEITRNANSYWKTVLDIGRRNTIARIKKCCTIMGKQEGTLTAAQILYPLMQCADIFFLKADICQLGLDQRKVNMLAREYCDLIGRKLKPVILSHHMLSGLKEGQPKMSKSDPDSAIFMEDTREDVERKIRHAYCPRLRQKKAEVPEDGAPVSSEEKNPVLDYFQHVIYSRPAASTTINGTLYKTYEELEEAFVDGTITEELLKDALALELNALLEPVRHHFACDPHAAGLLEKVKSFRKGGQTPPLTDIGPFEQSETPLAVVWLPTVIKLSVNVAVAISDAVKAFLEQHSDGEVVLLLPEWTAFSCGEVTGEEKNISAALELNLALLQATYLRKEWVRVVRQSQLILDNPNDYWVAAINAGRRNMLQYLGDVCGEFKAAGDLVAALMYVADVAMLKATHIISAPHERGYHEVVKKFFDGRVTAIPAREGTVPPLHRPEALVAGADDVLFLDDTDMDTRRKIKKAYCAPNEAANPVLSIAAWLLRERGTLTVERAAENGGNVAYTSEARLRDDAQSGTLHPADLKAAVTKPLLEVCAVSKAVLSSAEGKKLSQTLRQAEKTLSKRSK
Description: Trypanosoma cruzi tyrosyl tRNA synthetase (TcYRS) _High Tyrosine SOP. Further: in the data most compounds retested in dose-response had high values. It counts as functional. As to conditions: 30 µM.

For experiment [8], the target named is T4, Tyrosyl-tRNA synthetase, putative (Trypanosoma cruzi (strain CL Brener)). Description: Trypanosoma cruzi tyrosyl tRNA synthetase (TcYRS) SOP. Format: functional. As to conditions: 30 µM.
Experiment [9] deals with Chromo domain-containing protein 1 (Saccharomyces cerevisiae (strain ATCC 204508 / S288c) (Baker's yeast)) (UniProt P32657). Description: ScCHD-1 Enzyme Inhibition Assay. Further: in the data most compounds retested in dose-response had high values. It counts as functional. Particulars: 30 µM.

For some of these results: Entries with a potency or affinity are not part of this list.

Chromo domain-containing protein 1 (Saccharomyces cerevisiae (strain ATCC 204508 / S288c) (Baker's yeast)), sequence (P32657 whole entry, the tested form may be a part): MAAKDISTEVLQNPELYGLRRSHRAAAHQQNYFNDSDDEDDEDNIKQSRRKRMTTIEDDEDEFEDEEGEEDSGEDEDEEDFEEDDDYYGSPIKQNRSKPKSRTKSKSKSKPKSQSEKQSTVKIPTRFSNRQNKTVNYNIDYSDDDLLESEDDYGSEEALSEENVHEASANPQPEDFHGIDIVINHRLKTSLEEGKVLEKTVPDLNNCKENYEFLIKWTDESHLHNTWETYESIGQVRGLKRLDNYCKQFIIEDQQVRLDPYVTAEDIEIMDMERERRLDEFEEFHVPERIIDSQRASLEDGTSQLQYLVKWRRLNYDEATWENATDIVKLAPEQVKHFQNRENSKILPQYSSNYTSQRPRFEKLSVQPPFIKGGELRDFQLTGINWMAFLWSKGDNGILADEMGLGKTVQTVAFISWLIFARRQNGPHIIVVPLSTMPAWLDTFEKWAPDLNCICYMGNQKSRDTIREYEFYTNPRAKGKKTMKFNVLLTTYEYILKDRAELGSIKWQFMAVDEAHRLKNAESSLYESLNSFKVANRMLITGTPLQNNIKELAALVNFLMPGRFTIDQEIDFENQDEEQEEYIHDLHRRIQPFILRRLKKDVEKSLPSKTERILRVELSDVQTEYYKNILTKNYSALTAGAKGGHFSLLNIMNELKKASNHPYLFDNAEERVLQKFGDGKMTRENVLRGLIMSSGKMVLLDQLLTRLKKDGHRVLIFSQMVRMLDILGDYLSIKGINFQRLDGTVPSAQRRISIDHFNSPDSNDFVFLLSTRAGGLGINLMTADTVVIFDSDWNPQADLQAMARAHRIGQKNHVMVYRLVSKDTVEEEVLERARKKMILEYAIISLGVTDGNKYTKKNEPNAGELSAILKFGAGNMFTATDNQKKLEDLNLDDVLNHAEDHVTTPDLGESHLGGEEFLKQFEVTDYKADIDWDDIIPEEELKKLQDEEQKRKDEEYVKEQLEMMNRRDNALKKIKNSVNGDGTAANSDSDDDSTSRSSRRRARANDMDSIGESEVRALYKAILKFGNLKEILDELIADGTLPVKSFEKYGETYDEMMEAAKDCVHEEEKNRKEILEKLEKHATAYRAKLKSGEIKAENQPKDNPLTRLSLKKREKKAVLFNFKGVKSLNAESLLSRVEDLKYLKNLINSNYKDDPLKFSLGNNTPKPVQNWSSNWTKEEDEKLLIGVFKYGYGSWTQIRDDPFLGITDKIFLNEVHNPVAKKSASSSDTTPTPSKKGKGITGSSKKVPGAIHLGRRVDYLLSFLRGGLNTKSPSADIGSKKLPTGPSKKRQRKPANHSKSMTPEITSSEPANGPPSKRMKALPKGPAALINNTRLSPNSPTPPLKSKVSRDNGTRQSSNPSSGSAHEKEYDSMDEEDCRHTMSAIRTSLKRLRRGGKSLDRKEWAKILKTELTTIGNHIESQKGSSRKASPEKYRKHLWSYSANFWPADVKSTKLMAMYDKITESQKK
Protein translocase subunit SecA (Escherichia coli (strain K12)), sequence (P10408 whole entry): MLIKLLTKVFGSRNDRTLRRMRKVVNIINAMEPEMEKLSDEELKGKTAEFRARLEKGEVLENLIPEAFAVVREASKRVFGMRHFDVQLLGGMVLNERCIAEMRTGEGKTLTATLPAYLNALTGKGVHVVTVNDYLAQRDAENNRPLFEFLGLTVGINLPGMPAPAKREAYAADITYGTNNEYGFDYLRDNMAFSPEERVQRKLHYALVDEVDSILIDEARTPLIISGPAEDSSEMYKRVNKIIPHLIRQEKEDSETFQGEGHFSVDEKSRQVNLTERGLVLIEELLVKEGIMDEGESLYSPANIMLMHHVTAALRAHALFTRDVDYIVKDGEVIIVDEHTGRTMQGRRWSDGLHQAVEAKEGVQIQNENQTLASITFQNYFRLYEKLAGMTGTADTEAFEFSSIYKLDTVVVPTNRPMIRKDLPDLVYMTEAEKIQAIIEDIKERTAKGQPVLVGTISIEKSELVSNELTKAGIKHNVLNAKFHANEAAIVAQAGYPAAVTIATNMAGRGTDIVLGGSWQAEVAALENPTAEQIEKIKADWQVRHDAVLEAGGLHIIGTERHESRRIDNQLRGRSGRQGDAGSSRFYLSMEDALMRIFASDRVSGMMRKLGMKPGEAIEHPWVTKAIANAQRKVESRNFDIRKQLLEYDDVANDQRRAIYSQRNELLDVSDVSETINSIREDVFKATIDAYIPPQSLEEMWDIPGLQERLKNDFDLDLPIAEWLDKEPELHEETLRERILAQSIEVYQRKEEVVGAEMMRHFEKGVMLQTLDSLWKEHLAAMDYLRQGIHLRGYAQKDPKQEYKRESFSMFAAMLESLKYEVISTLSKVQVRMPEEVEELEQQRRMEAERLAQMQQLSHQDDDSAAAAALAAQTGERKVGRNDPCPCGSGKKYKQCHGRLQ
Sialic acid-binding Ig-like lectin 9 (Homo sapiens), sequence (Q9Y336 whole entry): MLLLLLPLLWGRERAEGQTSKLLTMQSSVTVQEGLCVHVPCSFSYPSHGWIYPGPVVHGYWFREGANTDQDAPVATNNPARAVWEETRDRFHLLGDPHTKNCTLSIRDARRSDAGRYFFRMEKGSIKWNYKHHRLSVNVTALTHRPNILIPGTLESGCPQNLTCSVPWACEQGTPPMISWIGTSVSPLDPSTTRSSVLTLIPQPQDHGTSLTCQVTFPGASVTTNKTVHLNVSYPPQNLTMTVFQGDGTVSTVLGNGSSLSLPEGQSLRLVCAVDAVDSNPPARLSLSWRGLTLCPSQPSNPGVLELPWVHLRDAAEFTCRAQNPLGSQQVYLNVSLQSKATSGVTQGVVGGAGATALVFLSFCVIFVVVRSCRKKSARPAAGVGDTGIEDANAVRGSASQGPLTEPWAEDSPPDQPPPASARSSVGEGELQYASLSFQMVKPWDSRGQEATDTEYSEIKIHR

Regarding `O=C(NCCOc1ccc2c(c1)OCO2)C1CC(=O)N(CC2CC2)C1` (stereo not drawn), the Percent Effect in [1] is -2.83%; in [2] it was 18.4%; in experiment [3] it was 1.65%; in experiment [4], -9.9%; in the experiment on Trypanosoma cruzi it was 6.82%; in experiment [5] it was 0%. The Percent Effect is 9.56% in [6]; -20.7% in the experiment filed under Homo sapiens; 6.4% in experiment [7]; 23.5% in experiment [8]; -7.44% in [9].

For the compound `CCCOCCN1CCC2(CC1)CC(c1ccccc1)C(=O)N2C` (stereo not drawn), the Percent Effect in [1] was 6.56%; in experiment [2], 5.33%; in [3], -0.289%; in experiment [4], -1.03%; in the experiment on Trypanosoma cruzi, -9.45%; in [5], -4.69%. Besides, the Percent Effect in [6] was 18.8%; in the experiment listed under Homo sapiens, 48.6%; in experiment [7], -2.73%; in [8], 1.24%; in experiment [9], -5.61%.

As to `Cc1cccc(-n2ncc(C(=O)N3CCn4c(C)nnc4C3)c2C)c1`, the Percent Effect in experiment [1] was -5.28%; in experiment [2] it was 13.2%; in [3], 0.162%; in [4], -0.191%; in the experiment with Trypanosoma cruzi it was -4.58%; in [5] it was 1.8%. The Percent Effect in experiment [6] is 5.16%; in the experiment filed under Homo sapiens, 12.8%; in experiment [7], -0.493%; in experiment [8], 3.7%; in experiment [9] it was -0.99%.

On to `COc1cccc(S(=O)(=O)CCN2CCC3(CC2)OCCO3)c1`, for which the Percent Effect in experiment [1] was -7.81%; in experiment [2], 2.67%; in [3], -4.97%; in experiment [4] it was 6.11%; with Trypanosoma cruzi it was 3.99%; in experiment [5], 5.21%. Besides, the Percent Effect in experiment [6] is 6.45%; in the experiment listed under Homo sapiens, 6.75%; in experiment [7] it was 3.83%; in experiment [8], 6.17%; in experiment [9], -5.65%.

On to `Cc1nnc(N2CC[C@H]3C[C@@H](C(=O)NC4CCCC4)O[C@H]3C2)s1`, for which the Percent Effect is -5.67% in experiment [1]; 0% in experiment [2]; 11.8% in experiment [3]; -3.34% in experiment [4]; -1.66% with Trypanosoma cruzi; 1.59% in experiment [5]. The Percent Effect is 0.738% in experiment [6]; 10.7% in the experiment filed under Homo sapiens; -1.08% in experiment [7]; 7.69% in experiment [8]; 8.63% in experiment [9].

Turning to `O=C(COCC1CC1)N1CCCC(n2cccn2)C1` (stereo not drawn), the Percent Effect in experiment [1] is -2.32%; in [2] it was 13.9%; in [3], 1.73%; in experiment [4], -2.9%; in the experiment with Trypanosoma cruzi, -2.36%; in experiment [5], 2.8%. Besides, the Percent Effect in [6] was 13.4%; in the experiment filed under Homo sapiens, -5.32%; in experiment [7], -1.04%; in experiment [8] it was -7.59%; in experiment [9] it was -22.9%.

For `CCN(CC)C(=O)CN(C)C1CCc2ccccc21` (stereo not drawn), the Percent Effect in experiment [1] was -0.321%; in experiment [2], 18.4%; in [3], -0.859%; in experiment [4] it was -2.93%; in the experiment with Trypanosoma cruzi, 3.57%; in [5] it was 3.83%. The Percent Effect in experiment [6] was 18.7%; in the experiment filed under Homo sapiens, 11.3%; in experiment [7], 8.33%; in experiment [8] it was 21.9%; in experiment [9], -9.79%.

`O=C(NCc1cccc(F)c1)N1CCC2(CC(=O)N(c3ccsc3)C2)C1` (stereo not drawn): the Percent Effect in [1] is -3.47%; in experiment [2] it was 8.11%; in experiment [3], -0.642%; in experiment [4], -0.223%; with Trypanosoma cruzi, 1.95%; in [5], 0.833%. Besides, the Percent Effect was 15.1% in [6]; -5.74% in the experiment filed under Homo sapiens; 9.9% in experiment [7]; 15.8% in [8]; -4.87% in experiment [9].
